Activity calls are given as the source filed them.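 Rule for the calls: active = thallium flux through the channel raised or lowered by more than 3 SD from vehicle-only wells, actives on both sides; inactive = the rest.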
Key:
Assay in all cases: modulators of BK channel variants, profiling panel, selectivity assay, cell-based, U2OS BacMam, thallium flux, beta subunits (AID 1259406);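 note: initial slope of Thallos dye fluorescence rise after thallium is added; log ratio against the mean of 0.3% DMSO vehicle wells on the same plate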
F380Y = settings: at 30 µM
F380Y/beta1 = settings: at 30 µM
F380Y/beta2Delta = settings: at 30 µM
F380Y/beta4 = settings: at 30 µM
[1] = target: Calcium-activated potassium channel subunit alpha-1 (Homo sapiens) + Leucine-rich repeat-containing protein 26 (Homo sapiens) (UniProt Q12791+Q2I0M4); settings: F380Y/Slo1WT/gamma1, at 30 µM
R275C = settings: at 30 µM
R275C/beta1 = settings: at 30 µM
R275C/beta2Delta = settings: at 30 µM
R275C/beta4 = settings: at 30 µM
R275C/Slo1WT/beta2 = settings: at 30 µM

Measured: log fold change Tl+ flux

Calcium-activated potassium channel subunit alpha-1 (Homo sapiens) + Leucine-rich repeat-containing protein 26 (Homo sapiens), sequence (Q2I0M4 whole entry, looked up, one chain of several): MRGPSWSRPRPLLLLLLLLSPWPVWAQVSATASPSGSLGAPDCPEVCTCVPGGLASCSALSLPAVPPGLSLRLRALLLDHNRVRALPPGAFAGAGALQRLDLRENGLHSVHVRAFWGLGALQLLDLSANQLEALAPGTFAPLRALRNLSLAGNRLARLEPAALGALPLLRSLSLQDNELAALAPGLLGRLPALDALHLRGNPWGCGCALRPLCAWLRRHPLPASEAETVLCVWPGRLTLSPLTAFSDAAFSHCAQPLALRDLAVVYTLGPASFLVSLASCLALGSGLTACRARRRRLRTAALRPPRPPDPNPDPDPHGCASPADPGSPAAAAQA

CC(=O)C1=C(C)Nc2ccccc2S1
inactive: F380Y 0.0144 | F380Y/beta1 -0.00709 | F380Y/beta2Delta -0.0326 | F380Y/beta4 -0.00774 | [1] -0.000563 | R275C 0.0464 | R275C/beta1 -0.0243 | R275C/beta2Delta -0.0168 | R275C/beta4 -0.00794 | R275C/Slo1WT/beta2 0.0465

O=C(NC(=O)c1ccccc1Oc1ccc(Cl)cc1Cl)Nc1cc(Cl)cc(Cl)c1
inactive: F380Y 0.0204 | F380Y/beta1 0.0216 | F380Y/beta2Delta -0.00408 | F380Y/beta4 -0.00832 | [1] 0.0199 | R275C 0.0363 | R275C/beta1 -0.0332 | R275C/beta2Delta 0.00447 | R275C/beta4 0.0362 | R275C/Slo1WT/beta2 -0.00947

CC(=O)c1cc2cc(Cl)cc(Cl)c2oc1=O
inactive: F380Y 0.0337 | F380Y/beta1 0.0359 | F380Y/beta2Delta -0.0227 | F380Y/beta4 -0.0296 | [1] -0.0196 | R275C -0.0332 | R275C/beta1 0.029 | R275C/beta2Delta 0.0111 | R275C/beta4 -0.0163 | R275C/Slo1WT/beta2 -0.0243

Cc1onc(-c2c(Cl)cccc2Cl)c1C1=NCCO1
inactive: F380Y -0.0274 | F380Y/beta1 -0.0222 | F380Y/beta2Delta -0.0541 | F380Y/beta4 -0.0118 | [1] -0.0114 | R275C -0.0117 | R275C/beta1 -0.0507 | R275C/beta2Delta -0.0377 | R275C/beta4 0.0277 | R275C/Slo1WT/beta2 -0.00731

Cc1cc(S(=O)(=O)c2ccc(Cl)cc2)sc1C(=O)NCC(O)c1ccccc1 (stereo not given)
inactive: F380Y 0.0511 | F380Y/beta1 0.0134 | F380Y/beta2Delta 0.000794 | F380Y/beta4 0.0168 | [1] -0.0326 | R275C -0.0286 | R275C/beta1 0.095 | R275C/beta2Delta 0.0132 | R275C/beta4 0.0561 | R275C/Slo1WT/beta2 -0.00987

CSc1n[nH]c(N)c1S(=O)(=O)C(C)C
inactive: F380Y 0.0369 | F380Y/beta1 0.0175 | F380Y/beta2Delta 0.0116 | F380Y/beta4 -0.00921 | [1] 0.0306 | R275C -0.018 | R275C/beta1 0.0133 | R275C/beta2Delta -0.00282 | R275C/beta4 0.0217 | R275C/Slo1WT/beta2 0.0141

Cc1cc(C)c2cc(C(=O)Nc3ccccc3SCc3cccc(Cl)c3F)[nH]c2c1
inactive: F380Y 0.0408 | F380Y/beta1 0.0143 | F380Y/beta2Delta 0.00341 | F380Y/beta4 -0.00891 | [1] -0.00142 | R275C 0.000963 | R275C/beta1 0.041 | R275C/beta2Delta 0.02 | R275C/beta4 0.00151 | R275C/Slo1WT/beta2 0.025

Cc1[nH]n(-c2c(Cl)cc(C(F)(F)F)cc2Cl)c(=O)c1N=Nc1ccccc1
inactive: F380Y 0.0138 | F380Y/beta1 0.00301 | F380Y/beta2Delta 0.00886 | F380Y/beta4 0.0101 | [1] -0.0146 | R275C -0.0246 | R275C/beta1 0.00755 | R275C/beta2Delta 0.0171 | R275C/beta4 -0.0209 | R275C/Slo1WT/beta2 -0.029

Cc1nc2ccc(C(=O)O)cc2[nH]1
inactive: F380Y 0.0381 | F380Y/beta1 0.0177 | F380Y/beta2Delta 0.0131 | F380Y/beta4 0.0015 | [1] 0.0154 | R275C 0.0142 | R275C/beta1 0.0541 | R275C/beta2Delta 0.0118 | R275C/beta4 -0.00127 | R275C/Slo1WT/beta2 0.0354

CN1CCN(S(=O)(=O)c2ccc(CNC(=O)c3ccccc3)s2)CC1
inactive: F380Y -0.0286 | F380Y/beta1 -0.0353 | F380Y/beta2Delta -0.0627 | F380Y/beta4 -0.0096 | [1] -0.0465 | R275C 0.0435 | R275C/beta1 0.0151 | R275C/beta2Delta -0.00195 | R275C/beta4 0.00386 | R275C/Slo1WT/beta2 -0.0258

COc1ccc(CNCc2cc(OC)c(OC)c(OC)c2)cc1
inactive: F380Y -0.0783 | F380Y/beta1 0.0429 | F380Y/beta2Delta -0.0785 | [1] -0.099 | R275C -0.0423 | R275C/beta1 0.0356 | R275C/beta4 -0.0177
active: F380Y/beta4 -0.1 | R275C/beta2Delta -0.0892 | R275C/Slo1WT/beta2 -0.102

CN(NC(=O)c1ccc(Cl)s1)c1cnn(-c2cc(Cl)cc(Cl)c2)c(=O)c1Cl
inactive: F380Y 0.0366 | F380Y/beta1 -0.0161 | F380Y/beta2Delta 0.019 | F380Y/beta4 0.00909 | [1] -0.0561 | R275C -0.0148 | R275C/beta1 0.00182 | R275C/beta2Delta 0.046 | R275C/beta4 -0.0313 | R275C/Slo1WT/beta2 -0.00119

Cc1nc(-c2ccc(S(=O)(=O)N3CCCN(c4ccc(C(F)(F)F)cn4)CC3)s2)cs1
inactive: F380Y 0.00624 | F380Y/beta1 -0.00592 | F380Y/beta2Delta -0.0273 | [1] 0.00148 | R275C -0.0736 | R275C/beta1 -0.0131 | R275C/beta2Delta -0.0332 | R275C/beta4 -0.00508 | R275C/Slo1WT/beta2 0.0123
active: F380Y/beta4 -0.105

Cn1c(C(=O)O)ccc1S(=O)(=O)N(Cc1ccccc1)Cc1ccccc1
inactive: F380Y 0.0347 | F380Y/beta2Delta 0.0498 | [1] 0.000486 | R275C 0.00591 | R275C/beta1 0.0906 | R275C/Slo1WT/beta2 0.0146
active: F380Y/beta1 0.205 | F380Y/beta4 0.139 | R275C/beta2Delta 0.0893 | R275C/beta4 0.11

O=C(CCn1nc(-c2ccc(F)cc2)ccc1=O)NCc1ccccc1
inactive: F380Y 0.0369 | F380Y/beta1 0.0341 | F380Y/beta2Delta 0.06 | F380Y/beta4 -0.00672 | [1] 0.0366 | R275C 0.021 | R275C/beta1 0.0385 | R275C/beta2Delta 0.0213 | R275C/beta4 0.037 | R275C/Slo1WT/beta2 0.000143

COc1ccc(C(=O)NNC(=O)c2c(OC)cc(C(F)(F)F)cc2C(F)(F)F)cc1
inactive: F380Y 0.044 | F380Y/beta1 0.017 | F380Y/beta2Delta -0.00926 | F380Y/beta4 0.0361 | [1] 0.00672 | R275C 0.0148 | R275C/beta1 0.0608 | R275C/beta2Delta 0.00715 | R275C/beta4 0.021 | R275C/Slo1WT/beta2 0.015

COc1cc(CCC(C)NC(=O)c2ccc(C)cc2)ccc1OC(=O)c1ccc(C)cc1 (stereo not given)
inactive: F380Y -0.0917 | F380Y/beta1 -0.0646 | F380Y/beta2Delta -0.0421 | R275C -0.0349 | R275C/beta1 -0.0935 | R275C/beta2Delta -0.0312 | R275C/beta4 -0.0233 | R275C/Slo1WT/beta2 0.00819
active: F380Y/beta4 -0.23 | [1] -0.115

O=C1CSCC(=O)N1c1csc(C(F)(F)F)c1-c1ccccc1
inactive: F380Y -0.0223 | F380Y/beta2Delta -0.00325 | F380Y/beta4 0.0035 | [1] 0.0169 | R275C 0.0132 | R275C/beta2Delta 0.0241 | R275C/Slo1WT/beta2 -0.00785
active: F380Y/beta1 0.0869 | R275C/beta1 0.122 | R275C/beta4 0.11

Cc1cc2nccc(-c3cccnc3)n2n1
inactive: F380Y -0.0198 | F380Y/beta1 -0.0232 | F380Y/beta2Delta 0.0219 | F380Y/beta4 -0.0149 | [1] -0.0534 | R275C 0.00294 | R275C/beta1 -0.00487 | R275C/beta2Delta -0.00124 | R275C/beta4 0.00702 | R275C/Slo1WT/beta2 -0.00651

Cc1oc(S(=O)(=O)N2CCOCC2)cc1C(=O)Nc1ccc(F)cc1
active: F380Y 0.119
inactive: F380Y/beta1 -0.00781 | F380Y/beta2Delta -0.0147 | F380Y/beta4 -0.000333 | [1] 0.0253 | R275C 0.0114 | R275C/beta1 0.0125 | R275C/beta2Delta 0.00085 | R275C/beta4 0.00598 | R275C/Slo1WT/beta2 -0.0174

N#Cc1cc(-c2ccccc2)oc1NC(=O)c1cccs1
inactive: F380Y -0.0586 | F380Y/beta1 0.0261 | F380Y/beta2Delta 0.0131 | F380Y/beta4 0.0109 | [1] 0.0363 | R275C 0.00241 | R275C/beta1 -0.0262 | R275C/beta2Delta 0.0138 | R275C/beta4 -0.00555 | R275C/Slo1WT/beta2 0.0278

CC(C)C1COC(c2cccc(C3=NC(C(C)C)CO3)n2)=N1 (stereo not given)
inactive: F380Y -0.0154 | F380Y/beta1 0.0433 | F380Y/beta2Delta 0.00332 | F380Y/beta4 0.0308 | [1] 0.0138 | R275C -0.00894 | R275C/beta1 0.00883 | R275C/beta2Delta -0.00732 | R275C/beta4 -0.00827 | R275C/Slo1WT/beta2 0.043

CCSc1ccc(-c2noc(C(C)(C)C)n2)cn1
inactive: F380Y 0.0439 | F380Y/beta1 0.0323 | F380Y/beta2Delta -0.00176 | F380Y/beta4 0.0153 | [1] -0.00182 | R275C 0.0189 | R275C/beta1 0.0241 | R275C/beta2Delta -0.0201 | R275C/beta4 0.031 | R275C/Slo1WT/beta2 -0.00966

N#CC1=C(Nc2ccccc2Cl)SC(c2ccncc2)NC1=O (stereo not given)
inactive: F380Y -0.0226 | F380Y/beta1 0.0482 | F380Y/beta2Delta 0.0198 | F380Y/beta4 -0.00461 | [1] 0.0291 | R275C 0.0616 | R275C/beta1 0.0544 | R275C/beta2Delta 0.0222 | R275C/beta4 0.0286 | R275C/Slo1WT/beta2 0.0417

Source: PubChem BioAssay
